Screens deposited in PubChem BioAssay by National Center for Advancing Translational Sciences (NCATS).
The sample as a whole holds a higher share of hits than the screen did.
CHX counter: counter-screen for Shiga toxin inhibitors: cycloheximide protein synthesis inhibition; cell reporter, cycloheximide protein synthesis inhibition counterscreen; AID 2314; 12% of 300,000 active; max response, %; in the data active = max response mostly above about 13%, no sharp cut-off; inactive = mostly below about 14%; also: read at 38.3 µM for the half of the compounds with a filed dose; 0% is about no effect
Shiga toxin inh: blocks Shiga toxin action in Vero cells. Vero cells, Shiga toxin protein synthesis inhibition reporter. inhibition, % at 38.7 µM. 9.2% of 290,000 active; in the data active = inhibition mostly above about 28%, no sharp cut-off; inactive = mostly below about 43%; also: 0% is about no effect
SARS PLP yeast: inhibitors of SARS-CoV papain-like protease in yeast; S. cerevisiae expressing SARS-CoV PLpro, growth rescue; Potency, µM (top dose mostly 32.9 µM), for the others: at the highest dose activity, positive = growth rescue, most hits filed as activators; 0.19% of 330,000 active; also: potency is read from the fitted curve at half-maximal effect; 0% is about no effect; nearly all actives have a fitted effect of over 55% in size
NS1 function inh: influenza NS1 inhibition. Potency, µM (doses to about 46.1 µM), for inactives: top-dose activity, positive = more growth. 0.4% of 270,000 active; also: potency is read from the fitted curve at half-maximal effect; actives are rising curves; nearly all actives have a fitted effect of over 50% in size
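Compounds were scored for reversing the slow growth caused by influenza A NS1 in S. cerevisiae, measured by optical density at 600 nm. Assay medium contained 2% galactose at pH 6.0; NS1-free yeast of the same strain were the positive control.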
Tb PYK inh: inhibitors of Trypanosoma brucei pyruvate kinase. Q57TT1. TbPYK enzyme, Kinase-Glo Plus ATP luminescence, 45 min. Potency, µM (titrated, usually from 76.8 µM), for the others: at the highest dose activity, negative = inhibition, hits mostly inhibitors. 0.12% of 410,000 active. AID 624173; active = well fitted curve in the direction sought with a large enough effect; an effect the other way counts as inactive or inconclusive; also: potency is read from the fitted curve at half-maximal effect; % is scaled to controls: 0 for no effect and ±100 for the full control effect; nearly all actives have a fitted effect of over 50% in size
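Readout: single end-point luminescence (Kinase-Glo Plus, 10 min). Reaction conditions were TbPYK/substrate plus 130 uM ADP, 45 min at RT, pH 7.2 TEA buffer. No-enzyme wells served as controls, and data were normalized before concentration-response fitting.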
LmPK inhibitor: LmPK (Leishmania mexicana) enzyme inhibition; Q27686; purified LmPK, Kinase-Glo ATP luminescence, 1 h; Potency, µM (highest dose often 57.5 µM), without a hit: at the highest dose activity change, negative = inhibition, usual class: inhibitors; 0.37% of 290,000 active; active = well fitted curve in the direction sought with a large enough effect; an effect the other way counts as inactive or inconclusive; also: potency is read from the fitted curve at half-maximal effect; % is scaled to controls: 0 for no effect and ±100 for the full control effect
Target sequence (Q27686 whole entry, looked up): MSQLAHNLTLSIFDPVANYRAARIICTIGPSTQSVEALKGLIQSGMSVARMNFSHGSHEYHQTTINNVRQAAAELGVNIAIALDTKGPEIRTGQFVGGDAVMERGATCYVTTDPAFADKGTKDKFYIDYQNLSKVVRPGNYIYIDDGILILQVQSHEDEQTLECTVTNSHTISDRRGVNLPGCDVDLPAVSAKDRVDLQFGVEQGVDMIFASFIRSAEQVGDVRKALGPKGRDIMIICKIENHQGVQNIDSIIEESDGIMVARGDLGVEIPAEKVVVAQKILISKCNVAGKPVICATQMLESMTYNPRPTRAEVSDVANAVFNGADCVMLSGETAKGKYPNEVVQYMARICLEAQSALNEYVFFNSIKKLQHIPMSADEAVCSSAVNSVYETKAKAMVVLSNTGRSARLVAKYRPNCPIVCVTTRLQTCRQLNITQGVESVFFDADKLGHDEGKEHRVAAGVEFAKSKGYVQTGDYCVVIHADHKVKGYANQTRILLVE
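ATP generated from ADP (0.1 mM) and PEP (0.5 mM) by 0.1 nM LmPK over 1 h at room temperature (pH 7.2 imidazole buffer) was detected by coupled luciferase luminescence. Values were normalized to uninhibited and no-enzyme wells.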
Numbers without * were called inactive; [ ] = remark or other dose. Unless noted, calls follow the shape of the full dose curve.

What do the screens show for `CCOC(=O)Cc1csc(NC(=O)c2cnc3sc(C)cn3c2=O)n1`?
CHX counter: 43*; Shiga toxin inh: 88*; SARS PLP yeast: -5%; NS1 function inh: -3%; Tb PYK inh: -2%; LmPK inhibitor: 0%

What do the screens show for `Cc1cc(C(=O)NCC2CCCCC2)ccc1[N+](=O)[O-]`?
CHX counter: 24*; Shiga toxin inh: 84*; SARS PLP yeast: -6%; NS1 function inh: -19%; Tb PYK inh: -2%; LmPK inhibitor: -6%

What do the screens show for `COC(=O)c1cc2n(n1)CCN(Cc1ccccc1Cl)C2=O`?
CHX counter: -1; Shiga toxin inh: -3; SARS PLP yeast: 10%; NS1 function inh: -5%; Tb PYK inh: -14%; LmPK inhibitor: -1%

What do the screens show for `O=C(NCC1CCCCC1)c1ccc([N+](=O)[O-])cc1`?
CHX counter: 12; Shiga toxin inh: 16; SARS PLP yeast: 8%; NS1 function inh: -2%; Tb PYK inh: 0%; LmPK inhibitor: 5%

Results for CCC=CC[C@H]1C(=O)CC[C@@H]1CC(=O)OC ?
Tb PYK inh: -1%

What do the screens show for `O=C(COc1ccccc1)Nc1ccc(Cl)cn1`?
CHX counter: 62*; Shiga toxin inh: 62*; SARS PLP yeast: 1%; NS1 function inh: 2%; Tb PYK inh: 3%; LmPK inhibitor: 1%

What do the screens show for `CC12C=CC(=O)C=C1CCC1C2C(O)CC2(C)C1CCC2(O)C(=O)COC(=O)CCC(=O)O` (centres undefined)?
Tb PYK inh: -6%

What do the screens show for `Cc1ccc(-c2nnnn2C2C/C(=N\NC(N)=S)C3OCC2O3)cc1` (centres undefined)?
CHX counter: 20*; Shiga toxin inh: 39; SARS PLP yeast: 6%; Tb PYK inh: -17%; LmPK inhibitor: 1%

What do the screens show for `Cc1c(F)cccc1NC(=O)c1ccc2c(c1)CCN2S(C)(=O)=O`?
CHX counter: 8.9*; Shiga toxin inh: 165*; SARS PLP yeast: 2%; NS1 function inh: -9%; Tb PYK inh: 2%; LmPK inhibitor: 7%

How did C/C(=N\N=C1/NC(=O)C(C)S1)c1ccc([N+](=O)[O-])cc1 (centres undefined) do in these assays?
CHX counter: -2; Shiga toxin inh: 9; SARS PLP yeast: 4%; NS1 function inh: -21%; Tb PYK inh: -3%; LmPK inhibitor: -1%

How did Cc1cc(C(=O)CN2CCCC2)c(C)n1-c1ccc(F)cc1 do in these assays?
CHX counter: 3; Shiga toxin inh: 6; SARS PLP yeast: 1%; NS1 function inh: 2%; Tb PYK inh: -4%; LmPK inhibitor: 5%

Results for CCOC(=S)SCc1cn2ccc(C)cc2n1 ?
CHX counter: 34*; Shiga toxin inh: 12; SARS PLP yeast: 11%; NS1 function inh: 10%; Tb PYK inh: -2%; LmPK inhibitor: -3%

How did Cc1cc(Cl)ccc1OCC(=O)NC1CCCC1 do in these assays?
CHX counter: 34*; Shiga toxin inh: 37; SARS PLP yeast: -8%; NS1 function inh: -81%; Tb PYK inh: 0%; LmPK inhibitor: 11%

Results for CCOc1ccc(C(=O)COC(=O)CNC(=O)C2CCCCC2)cc1 ?
SARS PLP yeast: 1%; Tb PYK inh: 2%

Results for O=C(Cn1cc(C(F)(F)F)ccc1=O)NCC1CCCO1 (centres undefined) ?
SARS PLP yeast: 4%; Tb PYK inh: 0%

What do the screens show for `Cc1c(C(=O)Oc2cccc3cccnc23)cccc1[N+](=O)[O-]`?
CHX counter: 41*; Shiga toxin inh: 171*; SARS PLP yeast: -4%; Tb PYK inh: 2%; LmPK inhibitor: 10%

How did COc1ccc(-n2c(C)cc(C(=O)CN3CCCCC3)c2C)cc1 do in these assays?
CHX counter: 17; Shiga toxin inh: -3; SARS PLP yeast: 0%; Tb PYK inh: 2%; LmPK inhibitor: 0%

How did Cc1nc(NC(=O)c2ccco2)sc1C(=O)Nc1ccc(Br)cc1 do in these assays?
CHX counter: -1; Shiga toxin inh: 19; SARS PLP yeast: -13%; NS1 function inh: -52%; Tb PYK inh: 0%; LmPK inhibitor: 0%

How did O=C(c1ccco1)N1CCN(c2nc3ccc(Cl)cc3s2)CC1 do in these assays?
Tb PYK inh: -3%

How did Cc1ccc(NC(=O)c2cccs2)cc1 do in these assays?
CHX counter: 53*; Shiga toxin inh: 81; SARS PLP yeast: -13%; NS1 function inh: -83%; Tb PYK inh: 1%; LmPK inhibitor: inconclusive

How did CC(CN1CCCC1)OC(=O)c1ccccc1Cl (centres undefined) do in these assays?
CHX counter: 3; Shiga toxin inh: -12; SARS PLP yeast: -6%; NS1 function inh: 7%; Tb PYK inh: 2%; LmPK inhibitor: -5%

Results for Cc1cc(S(=O)(=O)N2CCOCC2)c(C)s1 ?
CHX counter: -3; Shiga toxin inh: -6; SARS PLP yeast: 1%; NS1 function inh: 9%; Tb PYK inh: -20%; LmPK inhibitor: 5%

How did CN(C(=O)COc1cc(C(F)(F)F)nn1C)c1ccccc1 do in these assays?
CHX counter: -2; Shiga toxin inh: 15; SARS PLP yeast: 0%; NS1 function inh: 1%; Tb PYK inh: 5%; LmPK inhibitor: 4%

Results for COc1ccc(NC(=O)C(Cl)=C(Cl)Cl)cn1 ?
CHX counter: 23*; Shiga toxin inh: 16; SARS PLP yeast: 2%; Tb PYK inh: 3%; LmPK inhibitor: 4%

Results for O=C(Nc1ccc(S(=O)(=O)NC2=NCCCCC2)cc1)c1ccc(Cl)cc1Cl ?
SARS PLP yeast: 9%; Tb PYK inh: -5%

What do the screens show for `CCc1ccc(OC(=O)c2ccn(CC)n2)cc1`?
CHX counter: 40*; Shiga toxin inh: 150*; SARS PLP yeast: 12%; NS1 function inh: -58%; Tb PYK inh: 6%; LmPK inhibitor: -15%

Results for CCOc1ccc(CCNC(=O)c2ccc(CS(=O)Cc3ccccc3Cl)o2)cc1 (centres undefined) ?
CHX counter: 16*; Shiga toxin inh: 35; SARS PLP yeast: -15%; NS1 function inh: -2%; Tb PYK inh: 5%; LmPK inhibitor: 1%

What do the screens show for `Cc1noc(C)c1S(=O)(=O)Nc1ccc2c(c1)C(=O)N([C@H](C)CO)C[C@H](C)[C@@H](CN(C)S(=O)(=O)c1ccccc1)O2`?
SARS PLP yeast: 8%; Tb PYK inh: 1%

How did N#C/C(=C\c1ccc(N2CCCCC2)c([N+](=O)[O-])c1)c1nn(-c2ccccc2)c(N)c1C#N do in these assays?
CHX counter: -2; Shiga toxin inh: -12; SARS PLP yeast: -19%; NS1 function inh: 10%; Tb PYK inh: -15%; LmPK inhibitor: 3%

How did COCCCC1CCN(C(=O)c2cc(COc3cc(C)ccc3C)on2)CC1 do in these assays?
CHX counter: 56*; Shiga toxin inh: 162*; NS1 function inh: -9%; Tb PYK inh: -7%; LmPK inhibitor: 3%

Results for O=C(CSc1nncs1)NNC(=O)c1ccco1 ?
SARS PLP yeast: -6%; Tb PYK inh: 0%
